# Experimental data taken from PubChem BioAssay AID1159580 (chemical genetic matrix, 2015).
# Screen size: about 5,500 compounds; about 2,000 (36%) were called active. Inconclusive results (about 18%) are left out. The list shows a part of the results. Values without a mark were called inactive. No stated cut-off is given here; in the data, active means normalized growth mostly below about 0.91 (no sharp cut-off); inconclusive means no clear call, values can overlap the other calls; inactive means mostly above about 0.92.
# Assay: chemical genetic growth profiling, strain panel (AID 1159580);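 further: tested at 20 µM; growth read once vehicle control cultures reached saturation at 30 °C; 1 = growth at the plate median or of vehicle wells; lower values mean less growth of the strain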
# Details: S. cerevisiae deletion strains, growth OD
# [1] = locus YAL040C, strain CLN3, hits give low values
# [2] = locus YCL061C, strain MRC1 (second series), hits give low values
# [3] = locus YDR363W, strain ESC2, hits give low values
# [4] = locus YER002W, strain NOP16, hits give low values
# [5] = locus YNL175C, strain NOP13, hits give low values
# [6] = locus YNL197C, strain WHI3, hits give low values
# [7] = locus YNL224C, strain SQS1, hits give low values
# [8] = locus YOR083W, strain WHI5 (second series), hits give low values
# [9] = locus YPL241C, strain CIN2, hits give low values
# [10] = locus YGR078C, strain PAC10, hits give low values
structure (smiles),measurement,setting,value
COc1cc(C(O)CO)ccc1OS(=O)(=O)O (stereo not drawn),normalized growth,[1],0.981
same,normalized growth,[2],1
same,normalized growth,[3],0.994
same,normalized growth,[4],0.991
same,normalized growth,"locus YGR229C, strain SMI1, hits give low values",1.01
same,normalized growth,[5],0.998
same,normalized growth,[6],1
same,normalized growth,[7],1.01
same,normalized growth,"locus YNL322C, strain KRE1, hits give low values",1.01
same,normalized growth,[8],1.05
same,normalized growth,[9],0.996
C1COC(NC(C2CC2)C2CC2)=N1,normalized growth,[1],1.01
same,normalized growth,[2],0.997
same,normalized growth,[3],1.01
same,normalized growth,[4],0.995
same,normalized growth,[10],0.997
same,normalized growth,"locus YMR307W, strain GAS1, hits give low values",0.956
same,normalized growth,[5],1.01
same,normalized growth,[6],0.997
same,normalized growth,[7],0.999
same,normalized growth,[8],1.01
CSc1nc(N)c2ncn([C@@H]3O[C@H](COP(=O)(O)OP(=O)(O)OP(=O)(O)O)[C@H](O)C3O)c2n1 (stereo partly drawn),normalized growth,[1],0.978
same,normalized growth,"locus YDR150W, strain NUM1, hits give low values",1.03
same,normalized growth,[4],0.998
same,normalized growth,[10],0.981
same,normalized growth,"locus YMR263W, strain SAP30, hits give low values",1
same,normalized growth,"locus YNL153C, strain GIM3, hits give low values",1.01
same,normalized growth,[5],0.986
same,normalized growth,[6],0.979
same,normalized growth,[7],0.967
same,normalized growth,[8],1
same,normalized growth,[9],1.01
COc1cc(Br)cc(C=Nc2ccc(Sc3ccccc3)nc2Sc2ccccc2)c1O,normalized growth,"locus YAR019C, strain CDC15, hits give low values",0.968
same,normalized growth,"locus YBL105C, strain PKC1, hits give low values",0.976
same,normalized growth,"locus YBR135W, strain CKS1, hits give low values",0.96
same,normalized growth,"locus YBR136W, strain MEC1, hits give low values",0.973
same,normalized growth,"locus YBR160W, strain CDC28, hits give low values",0.965
same,normalized growth,"locus YDL017W, strain CDC7, hits give low values",0.969
same,normalized growth,"locus YDL028C, strain MPS1, hits give low values",0.962
same,normalized growth,"locus YDL101C, strain DUN1, hits give low values",0.969
same,normalized growth,"locus YDL108W, strain KIN28, hits give low values",0.958
same,normalized growth,"locus YDL132W, strain cdc53, hits give low values",0.949
same,normalized growth,"locus YDL214C, strain PRR2, hits give low values",0.838
same,normalized growth,"locus YDR052C, strain DBF4, hits give low values",0.976
same,normalized growth,"locus YDR054C, strain cdc34, hits give low values",0.957
same,normalized growth,"locus YDR226W, strain ADK1, hits give low values",0.964
same,normalized growth,"locus YDR477W, strain SNF1, hits give low values",0.812
same,normalized growth,"locus YER123W, strain YCK3, hits give low values",0.831
same,normalized growth,"locus YER133W, strain GLC7, hits give low values",0.843
same,normalized growth,"locus YFL009W, strain cdc4, hits give low values",0.955
same,normalized growth,"locus YFL029C, strain CAK1, hits give low values",0.966
same,normalized growth,"locus YFR003C, strain YPI1, hits give low values",0.967
same,normalized growth,"locus YFR019W, strain FAB1, hits give low values",0.969
same,normalized growth,"locus YFR028C, strain CDC14, hits give low values",0.955
same,normalized growth,"locus YGR040W, strain KSS1, hits give low values",0.857
same,normalized growth,"locus YGR052W, strain FMP48, hits give low values",0.782
same,normalized growth,"locus YGR092W, strain DBF2, hits give low values",0.523
same,normalized growth,"locus YHR030C, strain SLT2, hits give low values",0.489 (active)
same,normalized growth,"locus YHR079C, strain IRE1, hits give low values",0.703
same,normalized growth,"locus YHR082C, strain KSP1, hits give low values",0.845
same,normalized growth,"locus YHR205W, strain SCH9, hits give low values",0.696
same,normalized growth,"locus YIL147C, strain SLN1, hits give low values",0.964
same,normalized growth,"locus YJL095W, strain BCK1, hits give low values",0.638
same,normalized growth,"locus YJL128C, strain PBS2, hits give low values",0.918
same,normalized growth,"locus YJL157C, strain FAR1, hits give low values",0.848
same,normalized growth,"locus YJR016C, strain ILV3, hits give low values",0.974
same,normalized growth,"locus YJR066W, strain TOR1 (second series), hits give low values",0.848
same,normalized growth,"locus YJR066W, strain TOR1, hits give low values",0.636
same,normalized growth,"locus YKL048C, strain ELM1, hits give low values",0.935
same,normalized growth,"locus YKL067W, strain YNK1, hits give low values",0.808
same,normalized growth,"locus YKL101W, strain HSL1, hits give low values",0.861
same,normalized growth,"locus YKL193C, strain SDS22, hits give low values",0.962
same,normalized growth,"locus YKL203C, strain TOR2, hits give low values",0.91
same,normalized growth,"locus YLR113W, strain HOG1, hits give low values",0.746 (active)
same,normalized growth,"locus YLR133W, strain CKI1, hits give low values",0.846
same,normalized growth,"locus YLR403W, strain SFP1, hits give low values",0.772
same,normalized growth,"locus YML070W, strain DAK1, hits give low values",0.888
same,normalized growth,"locus YMR001C, strain CDC5, hits give low values",0.951
same,normalized growth,"locus YMR205C, strain PFK2 (second series), hits give low values",0.843
same,normalized growth,"locus YMR277W, strain FCP1, hits give low values",0.959
same,normalized growth,"locus YNL006W, strain LST8, hits give low values",0.971
same,normalized growth,"locus YNL020C, strain ARK1, hits give low values",0.82
same,normalized growth,"locus YNL161W, strain CBK1, hits give low values",0.972
same,normalized growth,"locus YNL183C, strain NPR1, hits give low values",0.72
same,normalized growth,"locus YNL207W, strain RIO2, hits give low values",0.961
same,normalized growth,"locus YNL222W, strain SSU72, hits give low values",0.962
same,normalized growth,"locus YNL307C, strain MCK1 (second series), hits give low values",0.766
same,normalized growth,"locus YOL078W, strain AVO1, hits give low values",0.963
same,normalized growth,"locus YOL136C, strain PFK27, hits give low values",0.893
same,normalized growth,"locus YOR061W, strain CKA2, hits give low values",0.824
same,normalized growth,"locus YOR119C, strain RIO1, hits give low values",0.838
same,normalized growth,"locus YOR231W, strain MKK1, hits give low values",0.766
same,normalized growth,"locus YOR329C, strain SCD5, hits give low values",0.967
same,normalized growth,"locus YPL031C, strain PHO85, hits give low values",0.827
same,normalized growth,"locus YPL153C, strain RAD53, hits give low values",0.808
same,normalized growth,"locus YPL204W, strain HRR25, hits give low values",0.801
same,normalized growth,"locus YPL209C, strain IPL1, hits give low values",0.968
same,normalized growth,"locus YPL256C, strain CLN2, hits give low values",0.794 (active)
same,normalized growth,"locus YPR025C, strain CCL1, hits give low values",0.962
same,normalized growth,"locus YPR106W, strain ISR1, hits give low values",0.957
same,normalized growth,"locus YPR111W, strain DBF20, hits give low values",0.939
same,normalized growth,"strain NNK1, hits give low values",0.97
same,normalized growth,"strain TSCII, hits give low values",0.964
